# In publication PMC7862700, “An all-to-all approach to the identification of sequence-specific readers for epigenetic DNA modifications on cytosine”:
# Legend:
# Experiment in all cases: DAPPL (digital affinity profiling via proximity ligation, sequencing); 10 mM Tris-HCl pH 7.5, 50 mM NaCl, 1 mM DTT, 4% glycerol, room temperature, 30 min; GST-TFs on glutathione beads, 16-mer random dsDNA library, 0.1% formaldehyde crosslink after washing; high values mean tight binding
# Conditions in all cases: protein: recombinant; tags: N-terminal GST; dsDNA, one strand shown
# ELK1 = molecular target: T1, ELK1 (Homo sapiens, UniProt P19419 1-428)
# T1 sequence: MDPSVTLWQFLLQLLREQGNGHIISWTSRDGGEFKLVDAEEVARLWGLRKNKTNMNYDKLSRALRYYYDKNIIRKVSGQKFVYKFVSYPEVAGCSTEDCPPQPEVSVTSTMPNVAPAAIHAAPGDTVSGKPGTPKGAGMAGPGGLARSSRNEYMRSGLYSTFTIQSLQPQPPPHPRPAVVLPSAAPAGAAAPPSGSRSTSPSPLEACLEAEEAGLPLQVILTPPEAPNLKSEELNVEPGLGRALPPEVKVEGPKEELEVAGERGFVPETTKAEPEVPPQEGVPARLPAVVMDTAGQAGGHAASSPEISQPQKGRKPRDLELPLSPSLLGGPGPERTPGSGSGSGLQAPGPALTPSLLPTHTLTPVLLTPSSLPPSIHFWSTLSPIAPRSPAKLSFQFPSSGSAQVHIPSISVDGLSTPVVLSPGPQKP
# In short: (§1)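 Human transcription factors fused to GST were expressed in yeast, captured on glutathione beads, given DNA barcodes and pooled with a GST-only negative control. Pools were incubated with 200 nmole of a 16-mer random double-stranded DNA library in Tris/NaCl/DTT/glycerol buffer at room temperature for 30 min. They were then washed, crosslinked with 0.1% formaldehyde, proximity-ligated (BsaI/T4 ligase, 1 h, 37 °C), PCR-amplified and sequenced on an Illumina NextSeq500. Binding signal is each 6-mer's read frequency for a factor divided by its frequency for the GST control.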
# GABPA = molecular target: T2, GABPA (Homo sapiens, UniProt Q06546 1-454)
# T2 sequence: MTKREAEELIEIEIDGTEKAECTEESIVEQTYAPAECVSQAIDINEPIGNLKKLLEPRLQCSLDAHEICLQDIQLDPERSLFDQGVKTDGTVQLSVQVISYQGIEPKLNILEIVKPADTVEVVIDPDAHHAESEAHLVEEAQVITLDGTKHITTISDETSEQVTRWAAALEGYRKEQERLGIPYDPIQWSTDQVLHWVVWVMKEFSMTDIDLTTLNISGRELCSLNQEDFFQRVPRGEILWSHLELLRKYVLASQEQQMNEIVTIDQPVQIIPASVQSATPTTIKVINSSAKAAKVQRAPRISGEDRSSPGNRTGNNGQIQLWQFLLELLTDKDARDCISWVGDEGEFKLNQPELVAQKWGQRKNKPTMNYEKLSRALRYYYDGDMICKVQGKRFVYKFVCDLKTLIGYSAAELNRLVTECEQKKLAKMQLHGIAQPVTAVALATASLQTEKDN
# In short: as §1
# ERG = molecular target: T3, ERG (Homo sapiens, UniProt P11308 1-479)
# T3 sequence: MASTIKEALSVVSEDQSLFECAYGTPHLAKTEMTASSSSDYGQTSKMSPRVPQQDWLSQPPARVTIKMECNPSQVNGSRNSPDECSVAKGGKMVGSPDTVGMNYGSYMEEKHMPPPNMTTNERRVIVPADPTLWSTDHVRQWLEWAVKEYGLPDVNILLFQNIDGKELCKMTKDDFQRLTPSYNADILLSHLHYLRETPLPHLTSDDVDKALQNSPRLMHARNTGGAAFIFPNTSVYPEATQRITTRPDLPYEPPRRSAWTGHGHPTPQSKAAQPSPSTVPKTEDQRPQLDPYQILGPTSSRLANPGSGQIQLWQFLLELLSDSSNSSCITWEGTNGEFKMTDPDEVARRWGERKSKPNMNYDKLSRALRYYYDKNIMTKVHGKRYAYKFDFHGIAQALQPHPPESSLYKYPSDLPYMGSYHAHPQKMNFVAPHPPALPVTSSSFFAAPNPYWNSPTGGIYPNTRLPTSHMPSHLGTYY
# In short: as §1
# ELF1 = ELF1 (Homo sapiens, UniProt P32519 1-619)
# Chain of ELF1 (P32519 whole entry): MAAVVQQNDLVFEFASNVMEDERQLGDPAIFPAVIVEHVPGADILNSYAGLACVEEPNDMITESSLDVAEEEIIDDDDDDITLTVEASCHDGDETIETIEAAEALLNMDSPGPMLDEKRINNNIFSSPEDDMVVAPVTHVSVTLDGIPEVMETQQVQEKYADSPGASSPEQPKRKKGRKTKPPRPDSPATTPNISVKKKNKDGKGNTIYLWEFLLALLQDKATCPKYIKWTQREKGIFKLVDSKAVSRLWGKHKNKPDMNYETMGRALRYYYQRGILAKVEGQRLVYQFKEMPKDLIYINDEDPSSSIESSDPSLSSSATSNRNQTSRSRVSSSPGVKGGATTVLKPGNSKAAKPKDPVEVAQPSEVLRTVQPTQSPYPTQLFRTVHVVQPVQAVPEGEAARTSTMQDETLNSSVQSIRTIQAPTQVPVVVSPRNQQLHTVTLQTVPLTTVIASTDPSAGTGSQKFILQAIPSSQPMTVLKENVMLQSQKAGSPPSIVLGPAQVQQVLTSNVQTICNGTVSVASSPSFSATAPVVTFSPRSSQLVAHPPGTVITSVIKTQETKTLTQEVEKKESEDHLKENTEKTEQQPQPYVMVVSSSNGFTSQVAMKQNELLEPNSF
# In short: as §1
# EHF = molecular target: T4, EHF (Homo sapiens, UniProt Q9NZC4 1-300)
# T4 sequence: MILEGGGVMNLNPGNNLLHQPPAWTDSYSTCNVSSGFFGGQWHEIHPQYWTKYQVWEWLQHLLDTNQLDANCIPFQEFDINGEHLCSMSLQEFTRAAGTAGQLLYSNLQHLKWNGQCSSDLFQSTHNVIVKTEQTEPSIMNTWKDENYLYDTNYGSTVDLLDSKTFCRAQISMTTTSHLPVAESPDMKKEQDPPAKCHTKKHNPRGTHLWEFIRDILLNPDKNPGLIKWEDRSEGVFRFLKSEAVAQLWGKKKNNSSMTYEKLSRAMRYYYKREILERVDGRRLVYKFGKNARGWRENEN
# In short: as §1
# SPIB = SPIB (Homo sapiens, UniProt Q01892 1-262)
# Chain of SPIB (Q01892 whole entry): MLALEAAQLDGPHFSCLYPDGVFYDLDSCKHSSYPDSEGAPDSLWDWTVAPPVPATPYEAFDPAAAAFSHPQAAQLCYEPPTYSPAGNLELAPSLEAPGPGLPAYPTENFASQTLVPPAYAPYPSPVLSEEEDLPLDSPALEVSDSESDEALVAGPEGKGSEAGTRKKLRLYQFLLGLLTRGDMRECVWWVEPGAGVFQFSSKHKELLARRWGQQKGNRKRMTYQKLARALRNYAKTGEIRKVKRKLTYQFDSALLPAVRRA
# In short: as §1
# FEV = molecular target: T5, FEV (Homo sapiens, UniProt Q99581 1-238)
# T5 sequence: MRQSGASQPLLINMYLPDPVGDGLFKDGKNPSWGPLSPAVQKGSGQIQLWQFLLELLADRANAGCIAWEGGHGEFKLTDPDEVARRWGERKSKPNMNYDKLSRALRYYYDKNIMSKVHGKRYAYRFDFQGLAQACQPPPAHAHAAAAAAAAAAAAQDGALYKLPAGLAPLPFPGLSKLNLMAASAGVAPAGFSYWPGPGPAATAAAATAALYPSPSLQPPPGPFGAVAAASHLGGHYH
# In short: as §1
# ETV5 = ETV5 (Homo sapiens, UniProt P41161 1-510)
# Chain of ETV5 (P41161 whole entry): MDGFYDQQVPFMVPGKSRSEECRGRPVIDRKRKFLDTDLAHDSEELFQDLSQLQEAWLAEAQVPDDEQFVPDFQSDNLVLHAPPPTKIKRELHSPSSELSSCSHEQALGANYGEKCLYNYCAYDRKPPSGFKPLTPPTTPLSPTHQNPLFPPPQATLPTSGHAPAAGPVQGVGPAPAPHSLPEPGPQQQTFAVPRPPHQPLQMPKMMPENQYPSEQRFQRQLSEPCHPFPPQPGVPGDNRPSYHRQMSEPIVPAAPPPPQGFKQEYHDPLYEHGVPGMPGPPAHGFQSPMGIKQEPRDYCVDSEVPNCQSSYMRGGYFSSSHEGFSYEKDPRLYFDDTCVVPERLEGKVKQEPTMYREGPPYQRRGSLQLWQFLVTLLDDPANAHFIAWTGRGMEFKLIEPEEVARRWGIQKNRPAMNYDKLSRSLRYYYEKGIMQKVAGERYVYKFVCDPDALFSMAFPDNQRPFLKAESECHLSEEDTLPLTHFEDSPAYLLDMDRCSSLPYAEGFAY
# In short: as §1
# ELF4 = ELF4 (Homo sapiens, UniProt Q99607 1-663)
# Chain of ELF4 (Q99607 whole entry): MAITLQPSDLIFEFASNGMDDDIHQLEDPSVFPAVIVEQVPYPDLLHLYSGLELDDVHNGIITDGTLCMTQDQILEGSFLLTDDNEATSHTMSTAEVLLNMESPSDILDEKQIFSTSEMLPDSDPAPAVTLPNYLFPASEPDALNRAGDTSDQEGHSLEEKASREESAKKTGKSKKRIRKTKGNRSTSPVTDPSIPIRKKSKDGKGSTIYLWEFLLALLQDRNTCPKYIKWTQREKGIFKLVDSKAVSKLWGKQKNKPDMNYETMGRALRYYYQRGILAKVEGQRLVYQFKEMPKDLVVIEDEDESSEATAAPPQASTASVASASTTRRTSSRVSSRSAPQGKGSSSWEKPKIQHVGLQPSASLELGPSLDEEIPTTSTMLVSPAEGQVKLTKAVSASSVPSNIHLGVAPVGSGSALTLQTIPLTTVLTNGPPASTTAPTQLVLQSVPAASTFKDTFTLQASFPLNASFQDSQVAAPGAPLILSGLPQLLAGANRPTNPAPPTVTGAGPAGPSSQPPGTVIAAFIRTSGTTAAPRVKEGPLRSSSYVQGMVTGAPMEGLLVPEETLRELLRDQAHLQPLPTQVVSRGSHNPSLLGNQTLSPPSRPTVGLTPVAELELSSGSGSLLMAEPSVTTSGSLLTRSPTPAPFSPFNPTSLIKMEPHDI
# In short: as §1
# ELK4 = molecular target: T6, ELK4 (Homo sapiens, UniProt P28324-2 1-405)
# T6 sequence: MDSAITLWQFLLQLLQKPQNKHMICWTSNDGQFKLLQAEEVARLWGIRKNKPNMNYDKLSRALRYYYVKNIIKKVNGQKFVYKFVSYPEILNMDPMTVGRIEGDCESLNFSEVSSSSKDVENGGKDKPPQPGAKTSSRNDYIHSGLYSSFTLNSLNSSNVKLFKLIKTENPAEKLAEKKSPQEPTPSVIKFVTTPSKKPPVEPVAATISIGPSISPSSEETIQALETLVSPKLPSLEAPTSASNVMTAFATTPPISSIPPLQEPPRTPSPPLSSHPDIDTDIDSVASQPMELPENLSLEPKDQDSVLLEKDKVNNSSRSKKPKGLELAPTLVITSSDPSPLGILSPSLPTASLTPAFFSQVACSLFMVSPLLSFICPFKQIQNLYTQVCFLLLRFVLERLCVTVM
# In short: as §1
sequence,measurement,setting,value
GGTAAA,binding signal,ELK1,"1.1 fold enrichment (6-mer frequency, TF over GST control)"
same,binding signal,GABPA,"1.07 fold enrichment (6-mer frequency, TF over GST control)"
same,binding signal,ERG,"1.04 fold enrichment (6-mer frequency, TF over GST control)"
same,binding signal,ELF1,"1.08 fold enrichment (6-mer frequency, TF over GST control)"
same,binding signal,EHF,"1.05 fold enrichment (6-mer frequency, TF over GST control)"
same,binding signal,SPIB,"1.08 fold enrichment (6-mer frequency, TF over GST control)"
same,binding signal,FEV,"1.02 fold enrichment (6-mer frequency, TF over GST control)"
same,binding signal,ETV5,"1.06 fold enrichment (6-mer frequency, TF over GST control)"
same,binding signal,ELF4,"1.04 fold enrichment (6-mer frequency, TF over GST control)"
same,binding signal,ELK4,"1.11 fold enrichment (6-mer frequency, TF over GST control)"
